Screen size: about 16,000 compounds; about 5,100 (32%) were called active. Not shown: some 25% with an inconclusive outcome. The call rests on the fitted dose curve; in most records, active means well fitted curve in the direction sought with a large enough effect; inconclusive means small, poorly fitted or top-dose-only effect, or effect the other way; inactive means no such curve, though single readings can be large or run the other way. This is one part of the list.
molecular target: Cytochrome P450 3A4 (Homo sapiens) (UniProt P08684); test: Cytochrome panel assay with activity outcomes; conditions: recombinant CYP, pro-luciferin dealkylation, luminescence, p450-cyp3a4; series mostly up to 57.1 µM
Sequence (P08684 whole entry, looked up): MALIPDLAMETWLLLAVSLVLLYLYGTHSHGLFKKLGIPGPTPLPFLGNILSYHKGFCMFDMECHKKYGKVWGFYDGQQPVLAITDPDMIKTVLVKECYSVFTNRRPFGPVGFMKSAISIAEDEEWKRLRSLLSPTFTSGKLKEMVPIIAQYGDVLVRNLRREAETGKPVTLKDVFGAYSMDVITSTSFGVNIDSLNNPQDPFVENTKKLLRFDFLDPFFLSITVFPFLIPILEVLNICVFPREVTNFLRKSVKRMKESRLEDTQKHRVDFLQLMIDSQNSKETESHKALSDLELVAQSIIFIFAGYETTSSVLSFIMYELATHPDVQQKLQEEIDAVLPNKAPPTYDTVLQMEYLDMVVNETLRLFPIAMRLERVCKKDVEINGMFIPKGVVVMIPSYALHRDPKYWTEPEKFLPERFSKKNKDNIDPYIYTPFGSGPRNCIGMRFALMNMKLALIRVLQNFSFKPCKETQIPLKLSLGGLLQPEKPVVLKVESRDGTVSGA
On the % scale 0 is the no-effect control and ±100 the full control effect.

| SMILES | AC50 | activity, negative = inhibition |
| --- | --- | --- |
| COc1ccc(CNc2cc(-c3cccc(NS(C)(=O)=O)c3)ncn2)c(OC)c1 | 2.51 µM (active) |  |
| COc1cccc(-c2cc(C(=O)N/N=C/c3ccc(OC)c(COC(C)=O)c3)c3ccccc3n2)c1 | 1.78 µM (active) |  |
| CC(C)(C)c1c2c(c(C(C)(C)C)c3c1OCN(Cc1ccccc1)C3)OCN(Cc1ccccc1)C2 |  | 5.7% [at 11.4 µM] (inactive) |
| CC(=O)NCCNc1nc(-c2ccc3c(c2)OCO3)nc2ccccc12 | 3.98 µM (active) |  |
| CCNC(=O)NC(=O)CSc1nc2ccccc2n1CC(C)C | 12.6 µM (active) |  |
| Cc1nnc(NC(=O)CSc2ncnc3c2cnn3-c2ccccc2C)s1 | inactive |  |
| CCOc1ccc(N2C(=O)CN=C2Nc2ccccc2F)cc1 |  | 3.08% [at 2.29 µM] (inactive) |
| COc1ccccc1CC(=O)Nc1cc2oc3ccccc3c2cc1OC | 7.08 µM (active) |  |
| CO[C@@H]1COC(=O)[C@H]2CCCN2C(=O)[C@@H](C)COC(=O)C/C=C\[C@H]1C |  | -15.8% [at 11.4 µM] (inactive) |
| CCOC(=O)c1sc(NS(=O)(=O)c2ccccc2)nc1C | inactive |  |
| COCCn1nc2cc(C(=O)NCc3cc(C(F)(F)F)cc(C(F)(F)F)c3)ccc2c1OC |  | 10.6% [at 2.29 µM] (inactive) |
| COc1ccc2c(c1)OC1=C(C(=O)CCC1)C2C1=C(O)CCCC1=O (configuration not stated) | inactive |  |
| COC(=O)c1c(NC(=O)C(C)(C)C)sc2c1C(C(=O)OC)CC2 (configuration not stated) | inactive |  |
| CCN1CCN(C(=O)N[C@H](C(=O)N[C@@H]2C(=O)N3C(C(=O)O)=C(CSc4nnnn4C)CS[C@@H]23)c2ccc(O)cc2)C(=O)C1=O | inactive |  |
| Cc1cc(C)n(-c2nc(Nc3ccccc3C)nc(-n3nc(C)cc3C)n2)n1 | 7.94 µM (active) |  |
| COc1cccc2c1OC1(C)CC2/C(=C(\C)O)C(=O)N1 (configuration not stated) | inactive |  |
| COCCNC(=O)[C@H](C)[C@H]1C[C@]1(C)[C@H](NC(=O)OCc1ccccc1)c1ccccc1 | 3.16 µM (active) |  |
| Cc1ccccc1C(C(=O)NCc1ccccc1)N(Cc1ccco1)C(=O)c1ccccn1 (configuration not stated) | 3.16 µM (active) |  |
| O=c1c(-c2cc(F)cc(F)c2)nc2cnc(N3CCOCC3)nc2n1-c1ccccc1 | inactive |  |
| O=[N+]([O-])c1ccc2c(c1)Cc1cc(N=Cc3ccc4c(c3)OCO4)ccc1-2 |  | -16.1% [at 11.4 µM] (inactive) |
| N#Cc1cccc(-c2cc(NCc3cccnc3)ncn2)c1 | 2.51 µM (active) |  |
| CCC/C=C(\CCC)C(NC(=O)OCC(C)C)c1ccc(C(=O)OC)cc1 (configuration not stated) | 12.6 µM (active) |  |
| C=CCNc1nc(SCC=C)nc2ccsc12 | 12.6 µM (active) |  |
| O=C1C2C3c4ccccc4C(c4ccccc43)C2C(=O)N1c1nc(-c2ccccc2)cs1 (configuration not stated) |  | 0.59% [at 2.29 µM] (inactive) |
| Cc1c(Nc2ncccc2C(=O)O)cccc1C(F)(F)F | inactive |  |
| Cc1ccc(CNC(=O)CCNS(=O)(=O)c2ccc3c(c2)c(=O)n(C)c(=O)n3C)cc1 | 1.78 µM (active) |  |
| CN1c2ccccc2Oc2c(c(=O)n(C)c(=O)n2C)C1c1cccc([N+](=O)[O-])c1 (configuration not stated) | 15.8 µM (active) |  |

Reference: PubChem BioAssay AID1851 (National Center for Advancing Translational Sciences (NCATS), 2009)
